Screening data (PubChem BioAssay)
Shown is part of a subset that was picked to be rich in hits.
TbREL1 primary: TbREL1 RNA ligase inhibitors, primary screen, biochemical, FRET fluorescence. AID 1117264, 2014. inhibition, % at 9.66 µM. TbREL1 RNA ligation. 89,000 tested, 0.49% active. RNA-editing ligase 1, mitochondrial (Trypanosoma brucei brucei), P86926;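 active = inhibition above the mean inhibition across all screened compounds plus 3 SD, cut at about 11% in these data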
Target sequence (P86926 whole entry, looked up): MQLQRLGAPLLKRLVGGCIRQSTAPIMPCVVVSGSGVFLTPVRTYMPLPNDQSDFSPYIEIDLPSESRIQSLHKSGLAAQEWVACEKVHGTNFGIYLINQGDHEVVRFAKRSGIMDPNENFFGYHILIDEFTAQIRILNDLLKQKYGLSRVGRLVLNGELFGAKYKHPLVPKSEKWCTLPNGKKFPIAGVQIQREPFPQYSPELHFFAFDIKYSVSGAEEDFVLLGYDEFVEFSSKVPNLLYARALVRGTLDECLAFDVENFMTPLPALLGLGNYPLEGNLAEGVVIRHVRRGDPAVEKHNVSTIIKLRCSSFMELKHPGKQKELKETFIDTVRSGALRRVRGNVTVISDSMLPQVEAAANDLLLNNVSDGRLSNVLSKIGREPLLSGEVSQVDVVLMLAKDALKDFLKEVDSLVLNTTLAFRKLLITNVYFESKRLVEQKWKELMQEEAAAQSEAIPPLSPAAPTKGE
TbREL1 confirm: TbREL1 RNA ligase inhibitors, confirmation, biochemical, FRET fluorescence, triplicate. TbREL1 RNA ligation. inhibition, % at 9.66 µM. 390 tested, 37% active. AID 1117282, 2014. shares compounds with TbREL1 primary;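 active = mean inhibition across replicates above a set limit taken from the earlier primary screen, cut at about 11% in these data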
Hits are given with their value; 0 = inactive.

SMILES	TbREL1 primary	others
CCN(CC)c1ccc(C(=O)NC(=S)Nc2cc(S(=O)(=O)N3CCOCC3)ccc2-n2cncn2)cc1	0
CC(=O)Nc1sc2c(c1-c1nc(-c3ccccc3)cs1)CCN(C(C)C)C2	0
Cc1ccc(C(=O)C2CCN(CC(=O)N3CCCC3)CC2)cc1	0
CCOC(=O)c1c(C)n(C)c2cc([N+](=O)[O-])c(O)c([N+](=O)[O-])c12	11	TbREL1 confirm=0
Cc1ccc(-n2c(SCC(=O)Nc3ccc(OCc4ccccc4)cc3)nnc2-c2ccco2)cc1	0
CN(C)C(=O)COc1ccc(C(=O)/C=C/c2cccnc2)cc1	0
COc1ccc(OC)c(S(=O)(=O)N2CCCC(C(=O)N3CCN(Cc4ccccc4)CC3)C2)c1 (stereo not drawn)	0
COC(=O)C[C@H]1CC[C@@H]2[C@H](COc3ccc(NC(=O)c4cccc(F)c4)cc3C(=O)N2C)O1	0
CCN(Cc1ccccc1)S(=O)(=O)c1ccc(C(=O)N(CCCN(C)C)c2nc3c(F)cccc3s2)cc1	28.3	TbREL1 confirm=0
COc1ccc2c(=O)c3c(=O)n(Cc4ccco4)c(-c4ccccc4)nc3oc2c1	0
Fc1ccc(-c2cc(-c3nnc4sc(-c5ccco5)nn34)[nH]n2)cc1	0
O=S1(=O)c2ccc(N3CCCC3)cc2Oc2ccccc2CN1Cc1cn(Cc2cccc(F)c2)nn1	0
CN1CCN(C(=O)/C=C/c2cn(-c3ccccc3)nc2-c2ccc3c(c2)OCCO3)CC1	0
CCN(c1ccccc1)S(=O)(=O)c1ccc(C(=O)N(CCCN(C)C)c2nc3c(C)cccc3s2)cc1	12.6	TbREL1 confirm=11.2
O=C(O)c1ccc(S(=O)(=O)c2ccc3c(c2)C(=O)N(NC(=O)c2ccc(O)cc2)C3=O)cc1	12.0	TbREL1 confirm=0
CC(C)c1cc(C(=O)NCCc2ccccc2)no1	11	TbREL1 confirm=0
CC(C)(C)OC(=O)NCCc1ccccc1/C=C/S(=O)(=O)NC1CCCC1	0
CC(=O)N1CCN(C2=Nc3ccccc3Sc3ccccc32)CC1	0
CNc1nc(N)c([N+](=O)[O-])c(Nc2cccc(Br)c2)n1	0
CCOc1cccc2sc(N(CCCN(C)C)C(=O)c3ccc(S(=O)(=O)N4CCCCCC4)cc3)nc12	15.4	TbREL1 confirm=0
COc1ccc(Cn2c(C)nc3c(c(=O)c4ccccc4n3C)c2=O)cc1	0
C=CCN=C1NC(c2ccccc2)C(C(=O)OC)=C(C)N1Cc1ccccc1C(F)(F)F (stereo not drawn)	0
C#CCOCCOCCOCCNc1nc(N2CCN(C(=O)[C@H]([C@@H](C)CC)n3cc(CCCCN)nn3)CC2)nc(N2CCN(C(=O)[C@H](Cc3ccc(O)cc3)n3cc(CCO)nn3)CC2)n1	0
COc1cc(NC(=O)C2CCCN(S(=O)(=O)c3ccc(C)c(C)c3)C2)cc(OC)c1 (stereo not drawn)	0
Cc1ccc(C2(C)NC(=O)N(CC(=O)NCCC3=CCCCC3)C2=O)cc1 (stereo not drawn)	0
SMILES	TbREL1 primary	others
CCOC(=O)N[C@@H](Cc1cccnc1)C(=O)N1CCC[C@H]1C(=O)NC1CCCC1	0
Cc1cc(C)cc(N(CC(=O)NC2CCC(C)CC2)S(=O)(=O)c2ccc(Cl)s2)c1 (stereo not drawn)	0
Cc1nc(N)nc(N)c1/C=C/C(C)(C)c1ccc(Cl)cc1	14.8	TbREL1 confirm=0
O=S(=O)(c1ccccc1F)n1c(CN2CCOCC2)nc2ccccc21	0
CC(C)CCOC(=O)C1C2C=CC3(CN(Cc4cccs4)C(=O)C13)O2 (stereo not drawn)	0
O=C1CC(=O)N(Cc2cccs2)C(=O)N1	0
CN1C2=N[C@@H](c3cccc(C(F)(F)F)c3)CC(=O)N2/C(=C\c2ccccc2)[C@H]1c1ccccc1	0
Cc1ccc(S(=O)(=O)N2OC(c3ccccc3)C[C@H]2CC=C(c2ccccc2)c2ccccc2)cc1 (stereo partly drawn)	0
CCOC(=O)[C@@]12CCC3=C1N(CCC3)C(=O)[C@H](CC(=O)NCCc1ccccc1OC)C2	0
COc1cccc(N2CCN(C(=O)CCn3nnc4ccccc43)CC2)c1	0
CCC[C@H]1[C@@H](N(C)CC2CCCCC2)CC[C@@]23CCCN2C(=O)CCC[C@@H]13	0
Cc1ccc(C(=O)N2CCC(C(=O)c3ccc(Cl)cc3)CC2)cc1	0
Cc1cc(C)c2sc(N(CCN(C)C)C(=O)c3c(F)cccc3F)nc2c1	0
Cc1n[nH]c(=S)n(NC(=O)/C=C/C(=O)Nn2c(=S)[nH]nc(C)c2=O)c1=O	20	TbREL1 confirm=15
COc1cccc(Cn2cc(COC(=O)NCCc3c[nH]c4ccccc34)nn2)c1	0
Cc1cccc(CCNC(=O)CSc2nc3c([nH]2)c(=O)n(C)c(=O)n3C)c1	0
O=C(/C=C/c1ccco1)Oc1cc(Br)cc(/C=N/NC(=O)c2ccccc2O)c1	0
O=C(CCN1C(=O)S/C(=C/c2ccccc2)C1=O)Nc1ccc(O)c(C(=O)O)c1	14	TbREL1 confirm=15
O=C(c1ccccc1OCc1ccccc1)N(Cc1ccccn1)CC1CCCO1 (stereo not drawn)	0
Cc1ccc(C(=O)NCCn2c(N)c(C#N)c3nc4ccccc4nc32)cc1	0
O=C(NC1CCCCN(Cc2ccc(Cl)cc2)C1=O)c1ccc(F)cc1 (stereo not drawn)	0
CCOC(=O)[C@@]12CCCC=C1N(CCc1ccc(Cl)cc1)C(=O)[C@H]2CC(=O)N1CCC(c2ccccc2)CC1	0
COc1ccc(-n2c(COc3ccccc3)nnc2SCc2nc3ccccc3[nH]2)cc1	0
COc1ccc(C(=O)OCC(=O)NC23CC4CC(CC(C4)C2)C3)c(OC)c1OC	0
COc1cc(NC(=O)c2cc(C)on2)cc(C(=O)Nc2cccc(C(F)(F)F)c2)c1	0
SMILES	TbREL1 primary	others
CCOC(=O)C1=C(C)N(C)C(=O)NC1c1cccc([N+](=O)[O-])c1 (stereo not drawn)	0
O=C(CCn1nnc2ccccc21)N1CCN(c2cccc(C(F)(F)F)c2)CC1	0
COc1cc(NC(=O)c2cnc(N)s2)cc(C(=O)Nc2cccc(C(F)(F)F)c2)c1	31.7	TbREL1 confirm=20.8
Cn1cccc1/C=C1\SC(=S)N(NC(=O)c2ccccc2)C1=O	0
CCC(C)NC(=O)CSc1nnc(-c2cc(OC)c(OC)c(OC)c2)o1 (stereo not drawn)	0
Nn1c(SCC(=O)N2c3ccccc3Sc3ccc(Cl)cc32)nnc1-c1n[nH]c2c1CCC2	0
CN1CCN(c2ccc(NC(=O)COc3ccccc3Cl)cc2)CC1	0
CN1CCCCC(NC(=O)c2ccccn2)C1=O (stereo not drawn)	0
CC(=O)Nc1ccc(OCC(O)CNC2CCCC2)cc1 (stereo not drawn)	0
CC(C)c1csc2nc3n(c(=O)c12)CCCCC3	0
O=C(NCC1CCCO1)C1C2C=CC3(CN(Cc4cccs4)C(=O)C13)O2 (stereo not drawn)	20	TbREL1 confirm=0
Cc1ccc2c(n1)sc1c(-c3ccc(Br)cc3)c(C#N)c(N)nc12	0
O=C(Nc1nnc(SCc2cccc(F)c2)s1)c1ccco1	13.5	TbREL1 confirm=0
O=C(CSc1nnc(COc2ccccc2)n1-c1ccc(Cl)cc1)Nc1ccc2c(c1)OCCO2	0
C#CCCC(=O)Nc1sc2c(c1-c1nc3ccccc3s1)CCN(C(C)C)C2	0
C=CC[C@@H](Cc1ccc(F)cc1)C(=O)OC[C@@H]1CCCN1C(=O)[C@@H](CC=C)CC(=O)N(CCO)Cc1ccccc1	0
COc1ccccc1CNC1CCC12CCC(c1ccccc1)CC2 (stereo not drawn)	0
CC1CCC(C(C)C)C(OC(=O)Cn2c(-c3ccc(Br)cc3)[n+](C)c3ccccc32)C1 (stereo not drawn)	0
Nc1cccc(S(=O)(=O)N2CCCN(S(=O)(=O)c3ccc4c(c3)OCCO4)CC2)c1	0
CC(=O)c1cccc(NC(=O)c2cnn3c(C)cc(C)nc23)c1	0
O=C(NCC(c1ccccc1)c1ccccc1)[C@H](Cc1ccccc1)NC1(C(=O)NC2CCCCC2)CCCC1	0
COC(=O)C(Cc1ccc(O)cc1)NC(=O)Cn1cc(C)c(=O)[nH]c1=O (stereo not drawn)	11	TbREL1 confirm=0
O=C(NCc1ccco1)O[C@@H]1CC[C@@]23CCCN2C(=O)CCC[C@H]3C1	0
